Compounds without any hit were thinned out: in the full panel of roughly 79,000, 15% have a hit. A number with no mark means an inactive call. The source made the active and inactive calls. Rule as the data show it: active = growth inhibition above about 70%; inactive = the rest. Where a SMILES comes first, the peptide text is derived from it. [ ]: non-standard residue; d: D form. The star is where a group is joined. ξ: configuration not given here. Cbz = O=C(OCc1ccccc1)*; ξM = CSCCC(N)C(=O)O; ξP = O=C(O)C1CCCN1

In PubChem BioAssay (NCI) one finds growth inhibition data, which are given here for 21 compounds.

Assay [1] can be described thus: NCI Yeast Anticancer Drug Screen. Data for the rad50 strain (AID 155).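 Also: 0% = growth of vehicle-only cultures of the same strain.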 Conditions: S. cerevisiae rad50 strain growth inhibition; at 50.0 µM; active compounds read high. The essentials:
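Growth of the mutant yeast was measured after compound exposure and referenced to vehicle-treated cultures.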

Assay [2] in a line: NCI Yeast Anticancer Drug Screen. Data for the mec2-1 strain (AID 157). Conditions: S. cerevisiae mec2-1 strain, at 50.0 µM, active compounds read high. The essentials:
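Vehicle-treated cultures served as reference for growth inhibition of compound-exposed mec2-1 yeast.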

Assay [3] is described as follows: NCI Yeast Anticancer Drug Screen. Data for the sgs1 mgt1 strain (AID 161).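 Also: 0% = growth of cultures given vehicle only.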 Conditions: S. cerevisiae sgs1 mgt1 strain, at 50.0 µM, active compounds read high. The essentials:
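Inhibition of yeast growth, normalised to vehicle-treated controls, is reported for a strain bearing genetic alterations in DNA damage repair.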

Assay [4] is described as follows: NCI Yeast Anticancer Drug Screen. Data for the cln2 rad14 strain (AID 165).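 Also: 0% = growth equal to vehicle treated cultures.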 Conditions: S. cerevisiae cln2 rad14 strain, at 50.0 µM, active compounds read high. The essentials: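 Each compound was tested on cln2 rad14 yeast. Inhibition of growth was calculated against vehicle-exposed controls.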
Assay [5] is described as follows: NCI Yeast Anticancer Drug Screen. Data for the bub3 strain (AID 167). The conditions noted are these: S. cerevisiae bub3 mutant strain, at 50.0 µM, active compounds read high. The essentials: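 Whole-cell yeast assay. The mutant strain was incubated with compounds, and growth inhibition was determined by comparison with vehicle-treated cells.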
Assay [6] is described as follows: NCI Yeast Anticancer Drug Screen. Data for the mlh1 rad18 strain (AID 175). Conditions: S. cerevisiae mlh1 rad18 strain growth inhibition; at 50.0 µM; active compounds read high. The essentials:
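Vehicle-treated cultures served as the reference for growth inhibition in a yeast strain carrying DNA damage repair alterations exposed to each compound.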

Regarding `COc1cc(C2N3CCCN2CC3)cc(OC)c1OC` (stereo unspecified), the growth inhibition is -3.75% in assay [1]; 0.35% in assay [2]; -21.6% in assay [3]; -3.5% in assay [4]; -7.75% in assay [5]; -2.55% in assay [6].
Take `Nc1n[n+](-c2ccc(Cl)cc2)no1`: the growth inhibition in assay [1] was 67%; in assay [2], 87.8% (active); in assay [3] it was 87.4% (active); in assay [4], 81.7% (active); in assay [5], 82.8% (active); in assay [6], 91.7% (active).
Consider `c1ccc(CCCCc2ccccn2)cc1`, for which the growth inhibition was 32% in assay [1]; -13.1% in assay [2]; 31.6% in assay [3]; 0.2% in assay [4]; 27.4% in assay [5]; 25% in assay [6].
As to `O=C(NNC(=S)Nc1ccccc1)C12CC3CC(CC(C3)C1)C2`, the growth inhibition in assay [1] is -12%; in assay [2], 31.4%; in assay [3] it was 29.8%; in assay [4] it was 14.7%; in assay [5] it was 35.5%; in assay [6], 1.3%.
With `CC(=Nc1ccc(C)cc1)NNc1nc2ccccc2s1`, the growth inhibition is 15.1% in assay [1]; -7.3% in assay [2]; 13.2% in assay [3]; -37.2% in assay [4]; 17.3% in assay [5]; 25% in assay [6].
Regarding `O=[N+]([O-])c1c(O)c(O)c2ccccc2c1Nc1ccccc1`, the growth inhibition in assay [1] was -29.9%; in assay [2], -5.8%; in assay [3], -0.3%; in assay [4], -62.4%; in assay [5], 11.7%; in assay [6], -1.65%.
As for `CSCCC(NC(=O)CNC(=O)CNC(=O)OCc1ccccc1)C(=O)O` (stereo not drawn) (Cbz-Gly-Gly-[ξM]-OH), the growth inhibition in assay [1] was 96.5% (active); in assay [2], 98.7% (active); in assay [3], 92.5% (active); in assay [4], 98.4% (active); in assay [5], 99% (active); in assay [6] it was 96.7% (active).
Consider `NC(=O)C(=Cn1c(=S)[nH]c2ccccc21)C(N)=O`, for which the growth inhibition in assay [1] is -51.9%; in assay [2], -23.2%; in assay [3], -19.1%; in assay [4], -0.5%; in assay [5], -1.8%; in assay [6], -28.2%.
With `CS(=O)(=O)OC(OS(C)(=O)=O)(OS(C)(=O)=O)OS(C)(=O)=O`, the growth inhibition was 15.9% in assay [1]; 6.2% in assay [2]; 0.65% in assay [3]; -7.9% in assay [4]; -2.4% in assay [5]; 9.3% in assay [6].
For `O=NN(CCCl)C(=S)NC1CCCCC1`, the growth inhibition was 3.25% in assay [1]; -0.15% in assay [2]; 6.35% in assay [3]; 7.2% in assay [4]; -3.6% in assay [5]; 47.8% in assay [6].
On to `C/C(CCl)=N/NC(N)=S`, for which the growth inhibition in assay [1] was -13.2%; in assay [2], -2.5%; in assay [3] it was -18.4%; in assay [4] it was 7%; in assay [5], -11.9%; in assay [6], -12.5%.
For the compound `COc1ccc(C(CC(=O)O)c2ccc(OC)cc2OC)cc1` (stereo unspecified), the growth inhibition was -0.3% in assay [1]; 0.8% in assay [2]; 11.8% in assay [3]; -24.5% in assay [4]; 0.85% in assay [5]; 6.95% in assay [6].
On to `ClC1CC/C=C\CC/C=C/CCC1Cl` (stereo unspecified), for which the growth inhibition in assay [1] is 55.7%; in assay [2] it was 48.1%; in assay [3], 22.1%; in assay [4] it was 32%; in assay [5] it was 29.2%; in assay [6], 41.3%.
For the compound `NCC(=O)N1CCCC1C(=O)NCC(=O)NCC(=O)O` (stereo unspecified) (H-G[ξP]GG-OH), the growth inhibition is 11.6% in assay [1]; 0.95% in assay [2]; 4.8% in assay [3]; -32% in assay [4]; -16.9% in assay [5]; 3.15% in assay [6].
As for `CC1=Nc2nc3ccccc3n2C(C)(C)C1`, the growth inhibition was 14.6% in assay [1]; 18.8% in assay [2]; 11.6% in assay [3]; -3.95% in assay [4]; -0.2% in assay [5]; -34.1% in assay [6].
Turning to `Cc1cc2nc(N3CCOCC3)n(C3OC(CO)C(O)C3O)c2cc1C` (stereo unspecified), the growth inhibition is -6.6% in assay [1]; 5.75% in assay [2]; 23.2% in assay [3]; 1.55% in assay [4]; -8.95% in assay [5]; 3.95% in assay [6].
For the compound `CCC1(C)C(=O)SC(=S)N1C` (stereo unspecified), the growth inhibition was 4.4% in assay [1]; -0.2% in assay [2]; -4.9% in assay [3]; -8.4% in assay [4]; -0.7% in assay [5]; 5.6% in assay [6].
`COc1ccc(CC(=O)NCCc2ccc(OC)c(OC)c2OC)cc1`: the growth inhibition was 8.95% in assay [1]; -34.7% in assay [2]; -30% in assay [3]; 8.3% in assay [4]; -10.7% in assay [5]; -32.8% in assay [6].
For the compound `CC(C)CCNCCCCCCl`, the growth inhibition in assay [1] was 62.5%; in assay [2] it was 37.3%; in assay [3] it was 36.7%; in assay [4], 36.6%; in assay [5], 26.8%; in assay [6], 67.1%.
With `CC(C)(C)c1ccc(O)c(C(c2cc(C(C)(C)C)ccc2O)c2cc(C(C)(C)C)ccc2O)c1`, the growth inhibition in assay [1] is 97.2% (active); in assay [2], 98.7% (active); in assay [3] it was 98% (active); in assay [4], 97.6% (active); in assay [5], 96.5% (active); in assay [6], 96.8% (active).
On to `Cc1noc(-c2ccccc2)c1N=Nc1ccccc1`, for which the growth inhibition is 11.6% in assay [1]; 12.1% in assay [2]; 28.1% in assay [3]; -34.2% in assay [4]; 45.1% in assay [5]; 28.5% in assay [6].
